SNCA expr inh: reduces expression of the alpha-synuclein gene. HEK-293 SNCA-luciferase knock-in, luminescence, 24 h. 140,000 compounds, 0.17% hits. AID 1671194. Potency, µM (series often up to 57.2 µM), for inactives: at the top dose activity change, negative = inhibition, actives largely listed as inhibitors;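 further: potency means the concentration at half of the fitted maximal effect; plate controls were DMSO cells for no effect and cell-free wells for full effect; nearly all actives have a fitted effect of over 45% in size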
IP6K1 inh: IP6K1 kinase inhibition; Q92551; IP6K1 kinase, ADP-Glo luminescence, 2 h; stronger effect = lower value; activity change, % (series mostly up to about 58 µM); 140,000 compounds, 0.81% hits; AID 1645851; in the data active means activity change below about -25%; further: on the % scale 0 is the no-effect control and ±100 the full control effect
Target sequence (Q92551 whole entry, looked up): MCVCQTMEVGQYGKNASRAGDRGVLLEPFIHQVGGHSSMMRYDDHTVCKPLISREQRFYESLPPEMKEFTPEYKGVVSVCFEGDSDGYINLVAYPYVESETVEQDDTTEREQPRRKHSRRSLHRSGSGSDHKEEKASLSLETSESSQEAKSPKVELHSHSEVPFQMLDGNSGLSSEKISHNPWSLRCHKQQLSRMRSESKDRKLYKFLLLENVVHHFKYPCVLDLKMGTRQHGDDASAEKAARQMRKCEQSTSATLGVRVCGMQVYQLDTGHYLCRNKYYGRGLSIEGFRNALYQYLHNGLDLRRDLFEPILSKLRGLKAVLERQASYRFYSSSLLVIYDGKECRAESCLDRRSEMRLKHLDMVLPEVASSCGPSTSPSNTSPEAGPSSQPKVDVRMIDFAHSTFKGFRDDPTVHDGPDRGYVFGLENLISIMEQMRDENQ
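ADP-Glo luminescence measures ADP made by human IP6K1 during a 2 h RT reaction with ATP/IP6 (mix at 1.3 mM/130 uM); top library doses 57.5 and 19.1 uM final.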
KDM5B inhibitor: blocks human KDM5B histone demethylase activity | KDM5B demethylase, FDH-coupled NADH fluorescence (FDH is formaldehyde dehydrogenase) | 220,000 compounds, 2.6% hits | Q9UGL1 | Potency, µM (series often up to 57.7 µM), hits mostly inhibitors; further: potency means the concentration at half of the fitted maximal effect; 0% is about no effect; nearly all actives have a fitted effect of over 70% in size
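Inhibition is measured as reduced NADH fluorescence generation from FDH coupling to formaldehyde release. Truncated KDM5BΔAP at 200 nM final acts on H3K4me3 peptide (12.5 µM in substrate mix) in pH 7.5 HEPES buffer with Tween-20, 30 min, room temperature.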
SNCA viab count: reduces viability of HEK-293 SNCA reporter cells. AID 1671193. HEK-293-SNCA-luc viability, GF-AFC fluorescence, 24 h. 150,000 compounds, 0.12% hits. Potency, µM (titrated, usually from 57.1 µM), for inactives: at the highest dose activity change, negative = cytotoxicity, usual class: cytotoxic;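 further: potency means the concentration at half of the fitted maximal effect; 0% = DMSO-treated cells and -100% = medium-only wells without cells; nearly all actives have a fitted effect of over 30% in size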
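HEK-293-SNCA-luc cells (1500/well) plated 24 h, then exposed 24 h to a dilution series; GF-AFC added 30 min at 37C, fluorescence 405/540 nm; normalised to medium-only and DMSO wells, Hill fit.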
* hit, by the source's call; i = inactive; ? = inconclusive; . = no result given; [ ] = dose if it differs, or a comment. This is a sample that favours compounds with a hit; in the whole collection about 2.9% have one here. Unless noted, the call rests on the fitted dose curve; in most records, active means well fitted curve in the direction sought with a large enough effect; inconclusive means small, poorly fitted or top-dose-only effect, or another doubt; inactive means no such curve, though single readings can be large; an effect the other way counts as inactive or inconclusive.

SMILES | SNCA expr inh | IP6K1 inh | KDM5B inhibitor | SNCA viab count
CC(C)CS(=O)(=O)c1oc(-c2ccc(F)cc2)nc1S(=O)(=O)c1ccccc1 | ? | -12.3 | ? | 4.47µM*
COc1ccccc1CNC[C@@H]1C=C(C)[C@H](Cc2nc3c(C)cccc3[nH]2)C[C@H]1C(C)C | ? | 5.8 | i | 35.5µM*
N#Cc1ccc(CSc2nnc(-c3c[nH]c4ccccc34)o2)cc1 | . | . | i | .
Cc1nc2scc(CC(=O)N3CCOCC3)n2c(=O)c1-c1cc(C)n(-c2ccc(F)cc2)n1 | -1.3% | -19.9 | ? | 7.6%
CCc1cccc(C)c1Nc1c(-c2ccc(N(C)C)cc2)nc2cnccn12 | -24.8% | -10.2 | ? | ?
CO[C@H]1C[C@@H](O)C12CCN(C(=O)CCc1ccc(-c3cccs3)o1)CC2 | -33.0% | -12.3 | 14.1µM* | ?
O=c1cc(-c2ccccn2)oc2c(-c3cn[nH]c3)nccc12 | ? | -7.4 | ? | -16.9%[87.6 µM]
O=C(NCC1Cn2cccc2CN1Cc1ccccc1)C1CC1 (stereo not drawn) | 13.3% | 9.7 | 28.2µM* | 4.9%
COc1ccc(C(=O)N2CCc3ccc(C(=O)NCc4ccccc4)cc32)cc1 | 36.9% | 1.0 | i | -21.3%
O=C(NCC1Cn2cccc2C(=O)N1Cc1ccccc1)C1CC1 (stereo not drawn) | 4.2% | 1.0 | i | 0.6%
O=C(Cc1c[nH]c2ncc(-c3cccc(CO)c3)cc12)NCc1cccnc1 | 28.1%[87.6 µM] | -10.2 | 31.6µM* | -4.1%[87.6 µM]
COc1ccc(C(=O)Nc2ccc3c(c2)CN(Cc2ccc(OC)cc2OC)C(=O)C(C)O3)cc1 (stereo not drawn) | 5.0% | -6.5 | i | -15.3%
c1ccc(CNc2ncc(-c3ccc(N4CCOCC4)cc3)c3c2OCC3)cc1 | 15.4%[87.6 µM] | 6.5 | 39.8µM* | -21.4%[87.6 µM]
COc1ccccc1CCC(=O)N1CCC(Cc2nc(-c3cnccn3)no2)CC1 | -13.5% | 9.3 | i | 4.3%
COc1ccc2[nH]c3c(c2c1)CCNC31CCN(C(=O)Cn2c(=O)oc3ccccc32)CC1 | 61.8% | -2.3 | 20µM* | 2.0%[12.5 µM]
COc1ccc(C(=O)N[C@@H]2CN(c3ncccn3)C[C@H]2CN(C)C)c(OC)n1 | 0.9% | 16.3 | 25.1µM* | -7.0%
O=C(CCC[C@H]1NC[C@@H]2C[C@H]1CN(Cc1ccccc1)C2)NCCc1cccnc1 | 2.0% | -24.2 | ? | 2.9%
Cc1ccc(C(=O)N2CCC3(CC2)CN(C2CCC2)CC3CO)s1 (stereo not drawn) | 2.4% | 26.8 | ? | -1.2%[12.5 µM]
O=C(c1cccc(F)c1)N1CCC2(CC1)N=C(c1ccccc1)NO2 | ? | 4.5 | i | 0.5%
CCc1cccc(C)c1NC(=O)Cc1nn(C)c(=O)c2ccccc12 | . | . | i | .
COc1ccc2[nH]c(=O)c(CCC(=O)NCCCN3CCCC(C)C3)cc2c1 (stereo not drawn) | ? | 30.3 | 31.6µM* | 3.0%
Cc1cccc2nnc(N3CCN(C(=O)CCc4ccccc4)CC3)n12 | 16.6% | 8.0 | 25.1µM* | -4.5%
C[C@@H]1C(=O)O[C@H]2[C@H]1CC[C@@]1(C)Cc3sc(Nc4ccc(C(=O)O)cc4)nc3[C@@H](C)[C@H]21 | -19.5%[87.6 µM] | 15.2 | 35.5µM* | 0.6%[87.6 µM]
O=C(NCc1ccc2c(c1)OCO2)c1nc(-c2cccc(C(F)(F)F)c2)c2cnccn12 | -16.2% | 0.8 | 28.2µM* | -7.0%
COCCNC(=O)c1cn2ccnc(-c3ccc(OC)cc3)c2n1 | -1.5% | 16.2 | 20µM* | -4.6%
SMILES | SNCA expr inh | IP6K1 inh | KDM5B inhibitor | SNCA viab count
CCc1noc(-c2ccn3c(CNC(=O)c4cccnc4)nnc3c2)n1 | 4.9% | 27.1 | 28.2µM* | -9.3%
CC(=O)Nc1ccc(NC(=O)Cn2ccc3ccc(Cl)cc32)cc1 | . | . | i | .
O=C(COC(=O)C12CC3CC(CC(Cl)(C3)C1)C2)Nc1cccc([N+](=O)[O-])c1 | . | . | i | .
Cc1ccc(C(=O)Nc2cccc(-c3ccc(N4CCN(C)CC4)nn3)c2)cc1C | 13.7% | 16.2 | i | -9.7%
CCn1c(=O)c2ccnn2c2ccc(C(=O)O)cc21 | -17.2% | -12.0 | 22.4µM* | -1.5%
COc1ccc(-c2c(C(=O)NC(C)C)nc3sccn23)cc1 | 10.3% | 17.1 | . | -21.3%
O=C(c1ccc(-c2ncc3cnc(-c4ccccc4)cn23)cc1)N1CCc2cccnc21 | ? | -4.2 | 31.6µM* | ?
CCC(CC)C(=O)N1[C@@H](c2ccccc2)[C@@H](C(=O)O)C[C@]12CCCCN(CCOC)C2=O | . | -1.9 | . | .
Cc1ccc(CSc2oc(-c3cccs3)nc2S(=O)(=O)c2ccccc2)cc1 | -23.5% | -10.1 | i | 1.8%
COc1ccc(OC(=O)c2nc(SCc3ccc(F)cc3)ncc2Cl)cc1 | -7.6% | -19.0 | i | 3.0%
CN1CC2(CCN(Cc3ccccn3)CC2)CC1C(=O)N1CCOCC1 (stereo not drawn) | 43.7% | -3.9 | 20µM* | 4.5%
CCCN1CCN(c2nnc(-n3cccc3CN3CCN(C4CCCCC4)CC3)s2)CC1 | . | . | i | .
O=C(NCCc1ccccc1F)c1ccc2nc(-c3cccnc3)oc2c1 | -14.0% | 2.3 | . | 1.8%
O=C(NCCN1CCCCC1)c1ccc(-c2ccc(N3CCCCC3)nc2)cc1 | 41.0% | -14.6 | 28.2µM* | ?
COCCNc1cc(-c2noc([C@@H]3CCCN3C3CCN(C(C)=O)CC3)n2)ccn1 | -2.8%[87.6 µM] | 2.0 | 39.8µM* | -1.1%[87.6 µM]
CCc1ccc([S+](=O)([O-])c2nnn3c2nc(NCCCOC)c2ccccc23)cc1 | 7.4% | -4.8 | 89.1µM* | 5.1%
CCc1ccc(/C=C/C(=O)c2ccc(CC(=O)O)cc2)cc1 | . | . | i | .
CN1Cc2cccn2CC1CNC(=O)c1cnn(C)c1 (stereo not drawn) | -12.0% | 15.0 | 22.4µM* | -2.2%
O=C(CC1CCCCC1)NC(Cc1ccccc1)C(=O)N1CCN(c2ccccn2)CC1 (stereo not drawn) | ? | 4.9 | 22.4µM* | 1.9%
COc1ccc(CC(=O)N2C[C@@H](CO)[C@@H]3Oc4c(F)cccc4[C@@H]32)cc1 | . | 12.7 | . | .
Cc1ccc(Sc2c(C)nn(C(=O)c3ccc(Br)cc3)c2C)cc1 | 3.8% | -8.5 | i | -7.5%
Cc1cc(C(=O)N2CCCC(c3nc(C4CCOCC4)no3)C2)n(C)n1 (stereo not drawn) | 6.1% | -5.0 | i | -0.6%
COc1cccc(-c2cc(C(=O)NCc3c(C)cc(C)[nH]c3=O)c3c(c2)N(C(C)C)CCO3)c1OC | -21.5% | -17.9 | 28.2µM* | -7.3%
COCC(=O)NC1CCN(C(=O)c2ccc(-c3cccc(OC)c3)cc2)CC1 | 1.9% | -12.1 | . | -0.3%[12.5 µM]
O=C(Cc1c[nH]c2ncc(-c3ccccc3F)cc12)NCc1cccnc1 | ? | -16.3 | 28.2µM* | -12.0%[87.6 µM]

Screens as filed in PubChem.
